Assay outcomes as filed in PubChem BioAssay.
Rab9 promoter act = Rab9 promoter activation; Huh7 Rab9 promoter-luciferase reporter, luminescence, 24 h; Potency, µM (doses to about 9.22 µM), actives largely listed as activators; actives 2.8% (n = 320,000); also: nearly all actives have a fitted effect of over 60% in size
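Cell-based reporter: Huh7 stable for Rab9 promoter-driven luciferase, plated in reduced-serum medium with 10% FBS at 1500 cells/well, compound-treated 24 h at 37 °C, luminescence read after 10 min reagent.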
ELG1 genotox = induces genotoxicity in HEK293T cells with luciferase-tagged ELG1; actives 1.3% (n = 330,000); HEK293T ELG1-luciferase reporter, luminescence, 16 h; Potency, µM (doses to about 46 µM), usual class: activators; also: nearly all actives have a fitted effect of over 60% in size
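ELG1-luciferase HEK293T cells, 2,000/well; compound pinned in; 16 hr, 37 °C, 5% CO2; ONE-Glo, 30 min RT; luminescence on CCD imager.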
FLuc counter = inhibits or activates purified firefly luciferase, miR-21 counter-screen; Potency, µM (top dose mostly 57.5 µM), hits mostly inhibitors; actives 6.9% (n = 360,000); purified FLuc, Km substrates, luminescence inhibition; also: nearly all actives have a fitted effect of over 55% in size
Target sequence (P08659 whole entry, looked up): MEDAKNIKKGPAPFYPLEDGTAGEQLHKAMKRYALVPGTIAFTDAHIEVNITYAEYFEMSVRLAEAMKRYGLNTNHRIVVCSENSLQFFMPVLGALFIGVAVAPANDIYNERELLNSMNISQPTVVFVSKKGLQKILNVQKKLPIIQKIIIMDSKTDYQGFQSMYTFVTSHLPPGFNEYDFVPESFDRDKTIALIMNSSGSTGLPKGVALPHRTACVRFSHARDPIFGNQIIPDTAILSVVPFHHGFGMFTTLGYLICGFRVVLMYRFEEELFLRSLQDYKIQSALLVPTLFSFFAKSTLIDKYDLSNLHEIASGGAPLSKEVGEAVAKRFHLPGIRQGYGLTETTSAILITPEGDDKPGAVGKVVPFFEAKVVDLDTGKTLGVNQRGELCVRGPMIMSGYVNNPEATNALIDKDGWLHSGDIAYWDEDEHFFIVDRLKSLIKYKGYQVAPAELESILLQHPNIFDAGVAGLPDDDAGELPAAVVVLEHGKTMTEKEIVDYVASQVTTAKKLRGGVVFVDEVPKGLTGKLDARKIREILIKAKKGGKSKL
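Purified P. pyralis luciferase (10nM final) with 10uM D-luciferin and 10uM ATP (Km levels) in 50mM Tris acetate pH 7.5, 10mM Mg acetate, 0.01% Tween-20, 0.05% BSA; qHTS 6-point titration, ~60 µM downward; luminescence read.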
SMN2 splice up = enhancers of SMN2 splice variant expression. actives 2.8% (n = 210,000). Potency, µM (titrated, usually from 46.1 µM), most hits filed as activators. HEK293 SMN2-luciferase splicing reporter, luminescence, 30-36 h; also: nearly all actives have a fitted effect of over 55% in size
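HEK293 cells carry an SMN2 minigene-luciferase reporter in which exon 7 inclusion puts luciferase in frame. Cells were seeded at 2000 cells/well, attached for 10-12 hours, then exposed to compounds for 30-36 hours at 37C before ONE-Glo luminescence.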
NPC1 promoter act = NPC1 promoter activation | Huh7 NPC1 promoter luciferase reporter, 24 h | Potency, µM (highest dose often 9.22 µM), actives largely listed as activators | actives 2.4% (n = 320,000) | AID 485313; also: nearly all actives have a fitted effect of over 60% in size
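NPC1 promoter–luciferase Huh7 cells; 24 h compound; luminescence.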
Numbers stand for hits; 0 = inactive; ? = inconclusive; - = not tested or not shown; [ ] = another dose, or the depositor's remark. Sampled rows, rich in hits. Any-hit rate of the full collection: about 7.5%. Calls follow the shape of the dose curve; as a rule, active = well fitted curve in the direction sought with a large enough effect; inconclusive = small, poorly fitted or top-dose-only effect, or another doubt; inactive = no such curve, though single readings can be large; an effect the other way counts as inactive or inconclusive.

SMILES	Rab9 promoter act	ELG1 genotox	FLuc counter	SMN2 splice up	NPC1 promoter act
COc1ccccc1NS(=O)(=O)c1cccc(C(=O)N/N=C(\C)c2ccc3c(c2)OCCO3)c1	0	0	15µM	0	0
CCc1sc(C(=O)Nc2ncccc2O)cc1C	2.2µM	?	6µM	-	1.6µM
Cc1cccc(C(=O)Nc2cc3nn(-c4ccc(C(C)C)cc4)nc3cc2C)c1	-	-	2.13µM	0	-
NCCN1C(=O)c2ccccc2[C@@]1(O)c1ccc(Cl)cc1	-	-	-	0[9.22 µM]	-
O=C1CC(c2ccccc2)=Nc2ccc(Br)cc2N1	0	0	0	0	0
Cc1c(/C=N\NC(=O)c2csc3ccccc23)cnn1C	0	0	?	0	0
O=C(N/N=C/c1cccc(O)c1)c1ccccc1O	0	?	1.51µM	-	0
CCCn1cnc2cc(NCc3cccc(OC)c3O)ccc21	0	?	12µM	0	0
O=C(Nc1nc(-c2ccc(Cl)s2)cs1)c1ccco1	3.16µM	?	15.1µM	?	?
CC(C)(C)c1ccc(OC(=O)Nc2ccc(O)c(C(=O)O)c2)cc1	0	0	1.2µM	0[9.22 µM]	0
CC1CCc2nc(NC(=O)c3ccco3)sc2C1 (configuration not stated)	0.28µM	?	0.3µM	0	0.45µM
CC#CCCCC(=O)Nc1cccc(C(=O)O)c1	3.2µM	0	24µM	?	?
Cc1cc(C(=O)NC2CCC(C)CC2)c(C)o1 (configuration not stated)	1.8µM	5.2µM	9.5µM	-	1.4µM
COc1ccc(C2NC(=O)C(C#N)=C(S)N2c2ccc(C)cc2)cc1OC (configuration not stated)	0	0	19µM	0	0
NC(=O)c1ccccc1N/C=C/C(=O)c1ccc(Cl)cc1	0.4µM	?	0.24µM	8.9µM	0.4µM
O=C1OCCC1Sc1nnc(-c2ccc3c(c2)OCO3)o1 (configuration not stated)	0	0	9.5µM	0	0
C/C(=N\N(C)C)C1=C(O)c2ccccc2C1=O	0	0	?	0	0
CCOc1ccc(C(=O)Nc2onc3c2CCCC3)cc1	-	-	0.3µM	2.8µM	-
N#Cc1cccc(CN2CCCN(Cc3ccc(F)cc3)S2(=O)=O)c1	0	0	0	-	0
Cc1cccc(C)c1NC(=S)NC(=O)c1ccccc1F	0	0	0	0	0
COc1ccc(OCc2csc(N)n2)cc1	2.8µM	?	?	13µM	?
C/C(=N\OC(=O)c1ccc(F)cc1)c1ccc(F)c(F)c1	?	0	1.69µM	-	0
COc1ccc(C(=O)N=c2sc3c(C)ccc(OC)c3n2C)cc1	?	0.461µM	0.601µM	3.98µM	?
CN(CCc1ccccn1)C(=O)CCc1nnc(CCCc2ccccc2)o1	?	?	15µM	-	?
CCc1ccc(NC(=O)c2sc3nc(C)c(C(=O)Nc4ccc(C)cc4C)c(-c4ccco4)c3c2N)cc1	-	-	0	0	-
SMILES	Rab9 promoter act	ELG1 genotox	FLuc counter	SMN2 splice up	NPC1 promoter act
COc1cccc(-c2nn(-c3ccccc3)cc2C(=O)O)c1	0	0	?	0	0
O=C(CCNC(=O)c1ccc([N+](=O)[O-])cc1)Nc1ccc(F)cc1F	0	0	0	-	0
COc1ccc(N/N=C(\C#N)C(=O)NCCc2ccc(OC)c(OC)c2)cc1	0	0	0	-	0
Cc1cc(C(=O)NNC(=O)/C=C/c2ccc(F)cc2)c(C)o1	0	0	0	-	0
CCOc1ccccc1NC(=O)CSc1nc(N)c(C#N)cc1C#N	0	0	0	0	0
CCOc1cc(Br)c(C(=O)O)cc1OCC	0	0	0	0	0
COc1ccc(NC(=O)/C=C/c2cc(Br)ccc2OC)cc1	0	0	?	0	0
COc1ccc2c(c1OC)C(=O)N1c3ccccc3COC21 (configuration not stated)	1.78µM	?	3.38µM	14.1µM	3.55µM
O=C(NC1CCCC1)c1cc(-c2ccccc2O)on1	0	15µM	4.8µM	-	0
COCCCNC(=O)/C(C#N)=C/c1ccc(F)cc1	0	0	0	0	0
O=[N+]([O-])c1cccc(-c2nnc(CNC3CC3)o2)c1	0	0	0	0	0
COc1ccc(Cl)c2c1[nH]c1nc(SCc3ccccn3)nnc12	1.8µM	21µM	6µM	6.3µM	2.8µM
Fc1ccc(N2CCN(Cc3cnc(N4CCOCC4)s3)CC2)cc1	0	0	0	0	0
O=C(/C=C/c1cccs1)Nc1cccc(NC(=O)/C=C/c2cccs2)n1	?	0	1.9µM	7.1µM	?
O=C(Nc1ccccc1OC(F)(F)F)c1ccc([N+](=O)[O-])cc1	0	0	0	-	0
COc1ccc(C(=O)C2CCN(CC(=O)Nc3ccc(OC)cc3OC)CC2)cc1	0	0	0	-	0
CCN1CCN(c2cc(C)c3cc(NC(=O)c4cc(OC)cc(OC)c4)ccc3n2)CC1	0	?	16.9µM	0	0
O=C1CCC[C@H]1C(=O)Nc1ccc2ccccc2c1	-	-	-	0[9.22 µM]	-
Nc1nc(N)nc(COc2ccccc2)n1	4.47µM	?	?	11.2µM	?
CCc1c(C)c(C#N)c2[nH]c3ccccc3n2c1=S	0	0	0	-	0
COc1cc(/C=N/NC(=O)COc2ccc(C)cc2)ccc1OC(=O)c1cccs1	0	0	10.7µM	0[1.84 µM]	0
CC(=O)N=c1sc2cc(C)ccc2n1C	0	13µM	?	0	0
Cc1[nH]c2ccccc2c1/C=N/Nc1ccccc1[N+](=O)[O-]	?	0	16.9µM	0	0
CSc1nnc(C)c(=O)n1COC(=O)c1ccc(S(=O)(=O)N2CCCC2)cc1	0	0	0	0	0
CCOC(=O)/C=C(\C)Sc1cc(O)c2ccccc2c1O	0	0	9.53µM	-	0
SMILES	Rab9 promoter act	ELG1 genotox	FLuc counter	SMN2 splice up	NPC1 promoter act
c1ccc2c(N3CCOCC3)c3c(nc2c1)CCC3	0	0	0	-	0
CS(=O)(=O)c1ccc(-c2cn3cc(C(=O)O)ccc3n2)cc1	0	0	2.7µM	0	0
N=C1/C(=C\c2ccc(-c3cccc(C(=O)O)c3)o2)C(=O)N=C2SC=C(c3ccccc3)N12	0	0	?	-	0
Cc1ccsc1/C=N\NC(=O)CC(=O)NCc1ccccc1	0	0	0	0	0
N#Cc1sc2nc(C3CC3)cc(-c3ccc(Cl)cc3)c2c1N	0	0	0	0	0
Cc1csc(N/N=C/c2ccc([N+](=O)[O-])cc2)n1	2.8µM	0	?	-	?
CC(C)Cc1cc(C(=O)NCc2cccs2)no1	?	16µM	15µM	13µM	?
C(=N\Nc1nc2ccccc2s1)/c1ccccn1	0	?	0.076µM	-	0
Cc1cccc(C(=O)Nc2sc3c(c2C(=O)NC(C)C)CCCC3)c1	-	-	0	0	-
O=C(Nc1ccccc1)N1CCCc2ccccc21	0	0	0	0	0
CC1(C)CC(=O)C2=C(C1)Nc1ccccc1NC2c1ccccn1 (configuration not stated)	0	0	0	0	0
O=C(/C=C/c1ccco1)Nc1ccc(-c2nc3ccccc3[nH]2)cc1	0	0	0	3.5µM	0
O=c1c(N2CCc3ccccc3C2)csc2ccccc12	-	-	9.53µM	-	-
